Columns and labels:
Conditions in all cases: concentration: 1 μM,replicates: in singlicate; n = 1
NIM1 = tested on: T1, NIM1
T1 construct: gene MGC42105

NLK = tested on: NLK
OSR1 = tested on: T2, OSR1
T2 construct: gene OXSR1

PAK1 = tested on: PAK1
PAK2 = tested on: PAK2
PAK3 = tested on: PAK3
PAK4 = tested on: PAK4
PAK6 = tested on: PAK6
PAK7 = tested on: PAK7
PCTK1 = tested on: T3, PCTK1
T3 construct: gene CDK16

PCTK2 = tested on: T4, PCTK2
T4 construct: gene CDK17

PCTK3 = tested on: T5, PCTK3
T5 construct: gene CDK18

PDGFRA = tested on: PDGFRA
PDGFRB = tested on: PDGFRB
PDPK1 = tested on: PDPK1
PFTAIRE2 = tested on: PFTAIRE2
PFTK1 = tested on: T6, PFTK1
T6 construct: gene CDK14

PHKG1 = tested on: PHKG1
PHKG2 = tested on: PHKG2
PIK3C2B = tested on: PIK3C2B
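Note: KINOMEscan kinase panel screen.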

| Compound | %Inh (NIM1) | %Inh (NLK) | %Inh (OSR1) | %Inh (PAK1) | %Inh (PAK2) | %Inh (PAK3) | %Inh (PAK4) | %Inh (PAK6) | %Inh (PAK7) | %Inh (PCTK1) | %Inh (PCTK2) | %Inh (PCTK3) | %Inh (PDGFRA) | %Inh (PDGFRB) | %Inh (PDPK1) | %Inh (PFTAIRE2) | %Inh (PFTK1) | %Inh (PHKG1) | %Inh (PHKG2) | %Inh (PIK3C2B) |
| --- | --- | --- | --- | --- | --- | --- | --- | --- | --- | --- | --- | --- | --- | --- | --- | --- | --- | --- | --- | --- |
| FC(F)(F)c1cc(Br)cc(Nc2nccc(-c3cnn4ncccc34)n2)c1 [GW810578] | 0% | 0% | 2% | 11% | 45% | 27% | 22% | 20% | 6% | 3% | 21% | 31% | 64% | 98.4% | 5% | 0% | 14% | 16% | 0% | 0% |
| O=C(NOCC1CC1)c1cc(Br)c(F)c(F)c1Nc1ccc(I)cc1Cl | 25% | 0% | 0% | 2% | 12% | 16% | 0% | 0% | 0% | 0% | 0% | 0% | 0% | 13% | 9% | 0% | 0% | 0% | 0% | 0% |
| Nc1nccc(-c2ccc3c(N)n[nH]c3c2)n1 [GSK1034945] | 17% | 33% | 6% | 18% | 11% | 7% | 0% | 0% | 2% | 0% | 0% | 10% | 0% | 17% | 34% | 15% | 10% | 5% | 13% | 0% |
| CC(=O)Nc1nc2cnc(Nc3cc(NC(=O)c4cccc(CC(C)(C)C#N)c4)ccc3C)nc2s1 | 23% | 1% | 41% | 25% | 25% | 28% | 8% | 21% | 2% | 25% | 47% | 29% | 99% | 100% | 39% | 31% | 14% | 19% | 0% | 14% |
| CN(c1ccccc1CNc1nc(Nc2ccc3c(c2)CC(=O)N3)ncc1C(F)(F)F)S(C)(=O)=O | 0% | 0% | 0% | 0% | 0% | 68% | 2% | 0% | 11% | 28% | 49% | 4% | 3% | 83% | 34% | 35% | 8% | 35% | 25% | 0% |
| C[C@@H]1CCN(C(=O)N2CCCC2)C[C@@H]1N(C)c1ncnc2[nH]ccc12 | 18% | 0% | 11% | 0% | 0% | 25% | 0% | 0% | 3% | 5% | 0% | 0% | 21% | 19% | 0% | 0% | 0% | 0% | 5% | 0% |
| CCN1CCN(CCCC(=O)Nc2n[nH]c3nc(-c4ccc(O)cc4)c(Br)cc23)CC1 [SB-731579] | 3% | 0% | 0% | 0% | 33% | 36% | 61% | 0% | 7% | 56% | 40% | 41% | 39% | 99.4% | 0% | 11% | 31% | 0% | 2% | 0% |
| Cn1cc(-c2cccc3c(N)c(C(N)=O)nnc23)cn1 | 9% | 20% | 24% | 0% | 2% | 44% | 1% | 13% | 18% | 6% | 2% | 5% | 12% | 10% | 2% | 6% | 0% | 10% | 0% | 0% |
